Compounds with a hit are over-represented: about 2.6% of the library has one in this group of screens.
TWEAK Fn14 block: TWEAK-Fn14 signaling inhibition | TWEAK-stimulated Fn14 reporter cells, luciferase luminescence, 8 h | inhibition, % at 10 µM | 2% of 360,000 active; in the data active = inhibition above about 50%
LGR2 inh: Drosophila LGR2 receptor signaling inhibition; AID 720647; 0.35% of 380,000 active; HEK293 LGR2, CRE-luciferase, bursicon-stimulated, 4 h; inhibition, % at 9.99 µM;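 active = drop in luminescence signal, shown as inhibition above about 50% in the replicate tests, limit read from the data, passing the limit was not always enough; inconclusive = probably only some replicates passing the limit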;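 also: agonist challenge used bursicon conditioned medium at about half maximal strength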
TROY NFkB inh: blocks TROY-dependent signaling in reporter cells. Q293 LMP1-TROYcd NF-kB luciferase reporter, 4 h. inhibition, % at 10 µM. 0.98% of 360,000 active. AID 1347056;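 active = compounds whose plate-normalised and pattern-corrected inhibition of the luciferase reporter signal at the single screening dose is 50% or more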
EWS-Fli inh: EWS/Fli transcriptional activity inhibition. A673 NR0B1-luciferase reporter, viability-normalised. inhibition, % at 12.6 µM. 0.67% of 350,000 active. AID 651661;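 active = mean inhibition of at least 50% after viability correction, with every replicate also passing that limit; inconclusive = mean reaches 50% but only one of two replicates passes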;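 also: firefly luciferase signal divided by Alamar Blue viability fluorescence both relative to DMSO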
LMP1 NFkB inh: Epstein-Barr LMP1 NF-kappaB reporter inhibition; inhibition, % at 12.5 µM; LMP1-induced NF-kappaB luciferase reporter cells, luminescence; 0.69% of 350,000 active; in the data active = inhibition above about 41%; inconclusive = no clear call, values can overlap the other calls;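 also: 0% = neutral control wells and 100% = reference inhibitor control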
Active calls of the source: *; ? = inconclusive; · = no result shown; ! = not active in a repeat.

SMILES | TWEAK Fn14 block | LGR2 inh | TROY NFkB inh | EWS-Fli inh | LMP1 NFkB inh
CC(C)OCCCNC(=O)C1CCC(CNS(=O)(=O)c2ccccc2)CC1 (stereo not drawn) | 5 | 14 | 16 | -4 | 67*
CN(c1ccc(OCC(=O)Nc2nc3ccccc3s2)cc1)S(=O)(=O)c1ccccc1 | 41 | -14 | 51* | -11 | 1
O=C(Nc1nc2ccccc2[nH]1)C1CC(=O)N(c2ccc3c(c2)OCCO3)C1 (stereo not drawn) | 69* | · | 36 | · | 14
CO[C@@H]1CN(C)C(=O)c2cc(NS(C)(=O)=O)ccc2OC[C@H](C)N(Cc2ccccc2)C[C@H]1C | · | 7 | · | -2 | ·
COCCCNCC(O)COc1ccccc1F (stereo not drawn) | 98* | 2 | -5 | -37 | -8
CS(=O)(=O)c1ncc(Cl)c(C(=O)Nc2ccc(OC(F)F)cc2)n1 | 70* | 4 | 57* | · | ?
Cc1ccc(-c2onc(C)c2C)cc1S(=O)(=O)N1CCOc2ccccc21 | 64* | 20 | 44 | · | 18
CN1CCN(C(=O)[C@@H]2[C@@H](CO)[C@@H]3Cn4c(ccc(/C=C/c5ccccc5)c4=O)[C@@H]3N2CC2CC2)CC1 | · | -15 | · | 11 | ·
CO[C@@H]1CN(C)C(=O)c2ccc(NC(C)=O)cc2OC[C@@H](C)N(CC2CC2)C[C@@H]1C | · | -1 | · | -3 | ·
Cc1cc(=O)oc2cc(OC(=O)c3nn(C(C)C)c(=O)c4ccccc34)ccc12 | 15 | 3 | -3 | · | -4
CC(C)(C)c1ccc(C(=O)NCCOc2ccccc2F)cc1 | 95* | 67* | 75* | 75* | 6
Cc1cccc(C(P(=O)(c2ccccc2)c2ccccc2)P(=O)(c2ccccc2)c2ccccc2)n1 | 79* | -5 | -1 | · | -12
NC(=O)c1cccc(-c2cnc3c(Nc4cccc(OC(F)(F)C(F)F)c4)nccn23)c1 | 72* | 8 | 46 | -61 | ·
CCOC(=O)C1(CCCc2ccccc2)CCN(C2CCSCC2)CC1 | 55* | 3 | 2 | 17 | 5
Cc1ccc(S(=O)(=O)Nc2ccc3c(c2)C(=O)N([C@H](C)CO)C[C@H](C)[C@@H](CN(C)Cc2ccc(C(=O)O)cc2)OCCCC[C@H](C)O3)cc1 | · | 20 | · | -18 | ·
O=C(N/N=C/c1cc([N+](=O)[O-])ccc1O)C12CC3CC(CC(C3)C1)C2 | -10 | 7 | -15 | 17 | 10
COc1ccc(-n2c(COc3ccc(Cl)cc3)nnc2SCc2ccc(C#N)cc2)cc1 | 14 | · | 8 | · | -11
CNc1nc(NCc2ccccc2)c2sccc2n1 | -53 | -10 | 9 | -2 | ·
O=C(C1CCC1)N1[C@@H](CO)[C@@H](c2ccccc2)C12CN(Cc1cccc(Cl)c1)C2 | · | -1 | · | -7 | ·
CCCCC/C=C\C/C=C\C/C=C\CCCCC(=O)O | 9 | · | -30 | 4 | 53*
CCOC(=O)/C(=C\c1ccc(N2CCC(c3ccccc3)=N2)cc1)C(C)=O | 29 | 22 | 42 | -3 | 88*
CCOc1ccc(N=C(C)C2=C(O)c3ccccc3C2=O)cc1 | 8 | · | -9 | -36 | -14
CC(=O)c1cccc(NC(=O)CSc2nc3ccccc3c(=O)n2CCCN2CCOCC2)c1 | -10 | -15 | -6 | -2 | 0
COc1cccc(Nc2ncnc3ccc(Br)cc23)c1 | 63* | 13 | 35 | -3 | 27
C[C@@H]1CN([C@H](C)CO)S(=O)(=O)c2ccc(-c3ccc(C#N)cc3)cc2O[C@H]1CN(C)Cc1ccccn1 | · | -6 | · | 53* | ·
SMILES | TWEAK Fn14 block | LGR2 inh | TROY NFkB inh | EWS-Fli inh | LMP1 NFkB inh
CCCN(C)C[C@@H]1Oc2cc(C3=CCCC3)ccc2S(=O)(=O)N([C@@H](C)CO)C[C@@H]1C | · | -7 | · | 7 | ·
O=C(Nc1ccc(OC(F)(F)F)cc1)Nc1cccc([N+](=O)[O-])c1 | 56* | -16 | 24 | · | 9
Cc1c(/C(O)=C2\C(=O)C(=O)N(CCN(C)C)C2c2cccnc2)cnn1-c1ccccc1 (stereo not drawn) | 14 | 6 | 29 | · | 2
Nn1c(SCC(=O)Nc2ccc(S(N)(=O)=O)cc2)nnc1-c1ccco1 | 9 | 6 | 57* | 4 | 6
N#Cc1ccsc1NC(=O)c1cnccn1 | -20 | · | -2 | · | -1
CCc1ccc(/C(C)=N/NC(=O)CNC(=O)/C=C/c2ccco2)cc1 | 66* | · | 1 | · | -6
CCCCC(=O)NC(c1ccc(N(CC)CC)cc1)c1ccc2cccnc2c1O (stereo not drawn) | 11 | · | 33 | 49 | 82*
C=CCn1c(SCc2cc(C(C)=O)ccc2OCC)nc2ccccc2c1=O | 33 | · | 17 | 54* | 18
CCCc1cc(=O)[nH]c(Nc2ccc3c(c2)OCCO3)n1 | 58* | -13 | 41 | -17 | 15
C[n+]1c2cc(N)ccc2cc2ccc(N)cc21 | -28 | 0 | -50 | 62* | 72*!
COc1cccc(NC(=O)C2CCN(c3cnccn3)CC2)c1 | 98* | 3 | -2 | -6 | -5
Cn1nnnc1Sc1ncnc2scc(-c3ccc4c(c3)OCO4)c12 | 58* | ? | 13 | 7 | 10
O=C(NCCCN1CCCC1)Nc1ccc(F)cc1 | -32 | 0 | -6 | 3 | 4
CC(C)c1cccc(C(C)C)c1NC(=O)OC1CCCCC1 | -2 | 2 | 58* | 5 | ·
Cc1nc2ccc(NC(=O)c3cccs3)cc2c(=O)n1Cc1ccc(Cl)cc1 | 83* | · | 70* | · | -7
CCCCCCN1C[C@@H](O)[C@H](n2cc(C3CC3)nn2)C[C@@H]1c1ccc(Cl)cc1 | 14 | 20 | 3 | -7 | -6
C[C@H](CO)N1C[C@H](C)[C@H](CN(C)Cc2ccc(C(F)(F)F)cc2)Oc2c(NC(=O)Nc3cccc4ccccc34)cccc2C1=O | · | 21 | · | 11 | ·
Cc1ccc(NC2=CC(=O)C(=O)c3ccccc32)c(C)c1 | 75* | 37 | 74* | 33 | 1
CC(NCC(O)COc1ccc2ccccc2c1)c1ccccc1 (stereo not drawn) | -21 | -2 | -71 | -3 | 5
CCC(C)(C)c1ccc(Oc2cccc(C(=O)O)c2)cc1 | -19 | -34 | -43 | -80 | -16
CC(C)(C)NS(=O)(=O)c1ccc2[nH]c3c(c2c1)CCCCC3 | 21 | -4 | 5 | -18 | 1
Cc1[nH]nc(-c2cccnc2)c1N=NN(C)C | 22 | 29 | 33 | 55* | 11
Cc1ccc(S(=O)(=O)N(C)C[C@@H]2Oc3ccc(NS(C)(=O)=O)cc3C(=O)N([C@@H](C)CO)C[C@@H]2C)cc1 | · | -12 | · | -11 | ·
